What all share (assay): NCI-60 one-dose screen, 48 h (100 = growth as untreated, 0 = no growth, -100 = all killed)
What all share (settings): 10 µM unless noted

Assay [1] concerns NCI-H23 lung.
For assay [2], the system named is NCI-H226 lung.
The subject of assay [3] is NCI-H322M lung.
Assay [4] concerns HOP-62 NSCLC.
In assay [5] the test system is NCI-H460 lung.
Assay [6] deals with HOP-92 NSCLC.
The test system of assay [7] is NCI-H522 lung.
For assay [8], the system named is A549/ATCC NSCLC.
Assay [9] concerns 786-0 renal.

Compounds without any hit were thinned out: in the full panel of roughly 83,000, 20% have a hit.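 96-well plates, one dose, 48 hours. Percent growth reported; active if below 10.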 A number with no mark means an inactive call. The source made the active and inactive calls.

Regarding `O=C(CC12CC3CC(CC(C3)C1)C2)NCCOCCOCCNC(=O)c1cc2c(o1)C(=O)c1ccccc1C2=O`, the growth in assay [1] was -52.9% (active); in [2], -71.7% (active); in assay [3], -90.2% (active); in [4] it was -58.3% (active); in [5] it was -72.6% (active); in [6], -8.25% (active). Moreover, the growth in [7] was -49.5% (active); in [8], -61.7% (active); in assay [9] it was -29.1% (active).

For `O=C(Nc1ccccn1)[C@H](O)[C@@H](O)C(=O)N1CCOCC1`, the growth was 106% in [1]; 95.3% in assay [2]; 115% in assay [3]; 104% in assay [4]; 105% in [5]; 106% in assay [6]. Further, the results for the growth in [7], in assay [8] and in assay [9] were 102%, 99.6% and 107%, respectively.

Consider `N#Cc1c(NC(=O)c2ccccc2I)sc2c1CCCC2`, for which the growth in [1] is 73.4%; in assay [2], 41.7%; in assay [3] it was 88.5%; in [4], 42.2%; in assay [5], 17.8%; in [6] it was 71.6%. Also, the growth is 24.6% in assay [7], 53.6% in [8] and 52.2% in assay [9].

Consider `CN1CCC(=C2c3ccccc3C=Cc3ccccc32)CC1`, for which the growth in [1] was 83.7%; in assay [2] it was 96%; in assay [3], 104%; in assay [4], 83.4%; in assay [5], 93.3%; in assay [6], 67%. For the same compound, the values for the growth in assay [7], in assay [8] and in assay [9] were 39%, 91.1% and 67.5%, respectively.

Turning to `COc1cc2c(cc1OC)-c1ccc3cc4c(cc3c1N(CCN(C)C)C2)OCO4`, the growth in [1] is -8.26% (active); in [2] it was -84.7% (active); in assay [3], -3.14% (active); in [4] it was -21.6% (active); in [5] it was -34.2% (active); in [6] it was -5.08% (active). Also, the growth is -44.9% (active) in [7], -57.3% (active) in assay [8] and -87.7% (active) in [9].

Take `CC(C)(C)OC(=O)N1Cc2cc3ccccc3nc2C1CO` (stereo unspecified): the growth is 85.9% in [1]; 92.1% in assay [2]; 104% in assay [3]; 102% in [4]; 107% in [5]; 96.7% in assay [6]. Moreover, the growth was 110% in assay [7], 95.6% in assay [8] and 95.8% in assay [9].

In the case of `CCCCCCCC/C=C/CCCCCCCC1=NCC[N+]1(CCO)CCO`, the growth in assay [1] is 67.9%; in [2], 71.1%; in assay [3], 83.8%; in assay [4], 74.8%; in assay [5], 42.7%; in [6], 46.4%. For the same compound, the figures for the growth in assay [7], in assay [8] and in assay [9] were 29%, 81.9% and 72.3%, respectively.

Consider `CC1(C)C(=O)/C(=C\c2cccnc2)C[C@]2(C)[C@H]3CC=C4[C@@H]5C[C@@](C)(C(=O)O)CC[C@]5(C)CC[C@@]4(C)[C@]3(C)CC[C@@H]12`, for which the growth is 102% in assay [1]; 92.9% in [2]; 93.1% in assay [3]; 96.6% in [4]; 101% in [5]; 88.9% in assay [6]. Besides, the growth in assay [7] was 87.1%; in assay [8] it was 78.8%; in [9], 101%.

Regarding `CN(C)CCOC(=O)Nc1ccc(Cl)cc1`, the growth is 102% in assay [1]; 88.8% in assay [2]; 92.2% in assay [3]; 88.4% in [4]; 106% in assay [5]; 85.5% in assay [6]. The values for the growth in assay [7], in [8] and in [9] were 64.9%, 94.7% and 94.2%, respectively.

Take `CCN(CC)CCOC(=O)N1c2ccccc2Sc2ccccc21`: the growth was 104% in assay [1]; 95.2% in [2]; 89.7% in [3]; 88.7% in assay [4]; 103% in [5]; 73.1% in assay [6]. For the same compound, the growth is 68.7% in assay [7], 88.9% in assay [8] and 91.4% in assay [9].

Take `O=C(NC1CCOCC1)c1ccc2c(c1)CN(c1ncc(Cc3cccc(-n4cccn4)c3)s1)CC2`: the growth in [1] is 57.7%; in assay [2], 62%; in assay [3] it was 87.8%; in assay [4] it was 104%; in assay [5], 79.9%; in [6], 44.9%. Besides, the growth is 38.8% in assay [7], 76% in [8] and 68.7% in [9].

`O=C(CCCCCCCn1cc(-c2cccnc2)nn1)Nc1ccccc1-c1ccccc1`: the growth was 63.6% in [1]; 55.4% in assay [2]; 65.3% in assay [3]; 61.1% in assay [4]; 29.3% in assay [5]; 96.5% in assay [6]. In addition, the results for the growth in assay [7], in assay [8] and in assay [9] were 27.5%, 36.9% and 53.4%, respectively.

On to `N=C(N)c1ccc(-c2ccc(-c3ccc(Cl)cc3Cl)o2)cc1`, for which the growth in [1] was 3.61% (active); in assay [2], 93.7%; in assay [3] it was -53.9% (active); in [4], -12.1% (active); in assay [5] it was -65.7% (active); in assay [6], 45.3%. In addition, the growth in assay [7] is 1.99% (active); in assay [8], -46.5% (active); in assay [9] it was -86% (active).

For the compound `Cc1ccc(Nc2ccc(Nc3ccc(C)cc3S(=O)(=O)O)c3c2C(=O)c2ccccc2C3=O)c(S(=O)(=O)O)c1`, the growth was 97.2% in assay [1]; 96.9% in [2]; 90% in assay [3]; 107% in assay [4]; 102% in assay [5]; 99% in assay [6]. For the same compound, the growth in assay [7] is 93.3%; in assay [8], 112%; in [9] it was 111%.

As for `COc1ccccc1C(=O)NC(=S)Nc1ccc(-c2nc3ccccc3[nH]2)cc1`, the growth in [1] is 58.4%; in assay [2], 46.3%; in [3], 80.7%; in assay [4] it was 46.2%; in assay [5], 4.59% (active); in assay [6] it was 101%. Moreover, the growth was 91.4% in assay [7], 58.7% in assay [8] and 41.5% in assay [9].

For `CCOc1ccc2nc(-c3cccc(OCC(=O)NC(C)C)c3)nc(Nc3ccc(-c4cn[nH]c4)cc3)c2c1`, the growth in assay [1] is 11.3%; in assay [2], 38.8%; in assay [3], -8.36% (active); in [4], -36.3% (active); in assay [5], -37.9% (active); in assay [6] it was -27.9% (active). In addition, the values for the growth in [7], in assay [8] and in assay [9] were -25.3% (active), -34.9% (active) and -12.5% (active), respectively.

Consider `Cc1[nH]c(-c2nc3ccccc3[nH]2)c(C)c1C(=O)N1CCc2sccc2C1`, for which the growth was 91.2% in assay [1]; 88.3% in [2]; 98.6% in [3]; 98.2% in assay [4]; 94.4% in assay [5]; 81.6% in assay [6]. In addition, the growth was 77.1% in assay [7], 93% in assay [8] and 99.7% in assay [9].

`N#C/C(=C\c1ccc(Br)cc1)n1nnc2ccccc21`: the growth in assay [1] was 13.5%; in assay [2], -23.9% (active); in assay [3], -12.2% (active); in [4], 17.9%; in assay [5] it was -23.2% (active); in [6] it was -15% (active). The growth is -6.64% (active) in [7], 18.1% in assay [8] and 5.88% (active) in assay [9].

Turning to `O=C(CC1Sc2ccccc2NC1=O)NNc1ccc(F)cc1` (stereo unspecified), the growth in assay [1] was 95.3%; in [2], 84.4%; in [3] it was 86.8%; in [4], 57.1%; in assay [5] it was 93.1%; in assay [6] it was 71.4%. Moreover, the growth in assay [7] is 71.1%; in assay [8], 92.5%; in assay [9] it was 78.1%.

Regarding `NC(=O)c1c(NC(=O)c2ccccn2)sc2c1CCC(=O)C2`, the growth is 17.2% in assay [1]; 70.7% in assay [2]; 94.3% in assay [3]; 81% in assay [4]; 71.2% in [5]; 15.9% in assay [6]. Moreover, the growth is -13.5% (active) in [7], 60.6% in [8] and 89.4% in assay [9].

For the compound `CCOC(=O)C(O)C(O)(c1ccccc1)c1ccccc1` (stereo unspecified), the growth is 102% in assay [1]; 90.2% in [2]; 96.7% in assay [3]; 97% in [4]; 110% in [5]; 113% in assay [6]. In addition, the growth in [7] was 92.8%; in assay [8] it was 95.6%; in [9] it was 102%.

Turning to `O=C1N(c2ccccc2)C(=S)N[C@]12[C@H](c1ccccc1)C1CCCN1[C@]21C(=O)NC2C=CC(Cl)=C[C@H]21` (stereo partly specified), the growth was 96.2% in assay [1]; 82.5% in assay [2]; 99.2% in assay [3]; 91.5% in assay [4]; 102% in assay [5]; 56.7% in assay [6]. The growth in assay [7] is 61.8%; in assay [8], 75.4%; in assay [9] it was 97%.

For the compound `CCN(CC)S(=O)(=O)c1ccc(O)c(NC(=O)c2[nH]c(C)c(C(C)=O)c2CCc2ccc(Cl)cc2)c1`, the growth was 19.6% in [1]; 62.5% in [2]; 54.7% in [3]; 48.9% in assay [4]; 50.2% in assay [5]; 38.2% in [6]. Also, the growth was 11.9% in assay [7], 37.2% in assay [8] and 73.4% in assay [9].

Take `Nc1ccc(CCCCc2ccccc2)c(Cl)c1`: the growth is 101% in assay [1]; 96.8% in assay [2]; 85% in assay [3]; 105% in assay [4]; 102% in assay [5]; 53.1% in assay [6]. Besides, the growth was 71.1% in assay [7], 81.2% in assay [8] and 88.9% in assay [9].

As to `CCCCCCN(CCCCCC)CC(O)c1cccc2ccc(Cl)cc12` (stereo unspecified), the growth was 38.8% in assay [1]; 85.6% in [2]; 66.4% in [3]; 31.8% in assay [4]; 44% in [5]; 3.01% (active) in [6]. Further, the growth in assay [7] is 38.1%; in assay [8], 67.2%; in assay [9], 53.2%.

Take `C=C(C=O)[C@@H]1CC=C(C=O)CC1`: the growth is -4.9% (active) in [1]; 71.2% in assay [2]; -24.7% (active) in assay [3]; -19.7% (active) in assay [4]; -16.6% (active) in [5]; -39.9% (active) in [6]. Also, the growth in assay [7] is 5.01% (active); in assay [8], 15.6%; in assay [9], -19.3% (active).

With `NC(=S)c1csc(CCNC(=O)c2ccccc2)n1`, the growth is 100% in assay [1]; 116% in assay [2]; 108% in assay [3]; 109% in [4]; 109% in [5]; 97.3% in [6]. Further, the growth in assay [7] is 106%; in [8], 90.1%; in [9] it was 98.2%.

Regarding `O=C1N/C(=N/O)S/C1=C/c1cn(-c2ccccc2)nc1-c1ccccc1`, the growth in assay [1] is 88.1%; in assay [2], 91.9%; in [3], 87.3%; in assay [4] it was 98%; in assay [5], 104%; in assay [6], 107%. The growth was 95.6% in [7], 93.6% in assay [8] and 83.7% in assay [9].

With `C[C@H]1[C@H]2C3=CC[C@@H]4[C@@]5(C)C/C(=C/c6ccncc6)C(=O)C(C)(C)[C@@H]5CC[C@@]4(C)[C@]3(C)CC[C@@]2(C(=O)N2CCN(C)CC2)CC[C@@H]1C`, the growth in assay [1] is 93.2%; in assay [2], 85.5%; in [3], 78.2%; in assay [4], 74.7%; in [5] it was 68.3%; in [6], 42.8%. For the same compound, the results for the growth in assay [7], in assay [8] and in assay [9] were 70%, 63.9% and 81.4%, respectively.

Source of the values: PubChem BioAssay (NCI).
